# The panel holds about 83,000 compounds, 20% with a hit somewhere; the sample as a whole holds those more often.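 Plates (96-well) were seeded with cells, treated with compound at one concentration, and incubated for 48 hours before percent growth was determined.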 Values without a mark were called inactive. Activity calls are given as the source filed them. Rule for the calls: active = growth percent below 10; inactive = the rest.
# Columns and labels:
# Experiment in all cases: NCI-60 one-dose screen, 48 h (100 = growth as untreated, 0 = no growth, -100 = all killed)
# Details in all cases: 10 µM unless noted
# SR leukemia = test system: SR leukemia
# RPMI-8226 leukemia = test system: RPMI-8226 leukemia
# OVCAR-8 ovarian = test system: OVCAR-8 ovarian
# OVCAR-5 ovarian = test system: OVCAR-5 ovarian
# OVCAR-4 ovarian = test system: OVCAR-4 ovarian
# SK-OV-3 ovarian = test system: SK-OV-3 ovarian
# IGROV1 ovarian = test system: IGROV1 ovarian
# OVCAR-3 ovarian = test system: OVCAR-3 ovarian
# HS 578T breast = test system: HS 578T breast
# NCI/ADR-RES ovarian = test system: NCI/ADR-RES ovarian
# T-47D breast = test system: T-47D breast
# BT-549 breast = test system: BT-549 breast
# MDA-MB-435 melanoma = test system: MDA-MB-435 melanoma
# SW-620 colon = test system: SW-620 colon
# MCF7 breast = test system: MCF7 breast
# HCT-116 colon = test system: HCT-116 colon
# HCC-2998 colon = test system: HCC-2998 colon
# KM12 colon = test system: KM12 colon
Compound,growth (SR leukemia),growth (RPMI-8226 leukemia),growth (OVCAR-8 ovarian),growth (OVCAR-5 ovarian),growth (OVCAR-4 ovarian),growth (SK-OV-3 ovarian),growth (IGROV1 ovarian),growth (OVCAR-3 ovarian),growth (HS 578T breast),growth (NCI/ADR-RES ovarian),growth (T-47D breast),growth (BT-549 breast),growth (MDA-MB-435 melanoma),growth (SW-620 colon),growth (MCF7 breast),growth (HCT-116 colon),growth (HCC-2998 colon),growth (KM12 colon)
Clc1c(Cl)[n+](Cc2ccc3ccccc3c2)cn1Cc1ccc2ccccc2c1,-55.6% (active),-43% (active),-10.7% (active),54.9%,-3.18% (active),19%,-20.3% (active),-21.8% (active),53.1%,97.8%,-3.8% (active),-69.5% (active),-31.4% (active),34.4%,11.8%,7.02% (active),16%,-67.6% (active)
O=C(/C=C/c1ccc(Cl)cc1)c1cccc(OCCCOc2cccc(C(=O)/C=C/c3ccc(Cl)cc3)c2)c1,32.8%,-8.57% (active),99.3%,113%,91.7%,100%,108%,95.4%,106%,105%,78%,105%,101%,98.6%,21.1%,26%,104%,103%
O=C(N/N=C\c1cccc([N+](=O)[O-])c1)N/N=C/c1cccc([N+](=O)[O-])c1,109%,97.1%,101%,114%,105%,101%,107%,112%,97.9%,106%,97.2%,108%,108%,103%,66.5%,108%,109%,107%
CNC(=O)c1cc(Oc2ccc3c(c2)sc2nc(-c4ccc(OC)cc4)cn23)ccn1,38%,20.2%,52.4%,36%,65.8%,16.8%,83.3%,4.08% (active),76.8%,71.3%,46.4%,52.4%,5.17% (active),77.7%,12.9%,16%,17.4%,58.9%
COc1cccc(/C=N/NC(=O)c2ccccc2N2CCCC2)c1O,77.4%,-1.83% (active),54.9%,57.9%,18%,63.6%,-24.3% (active),-4.45% (active),87.3%,13.6%,24.7%,17.8%,85.5%,45.3%,5.29% (active),4.81% (active),51.8%,46.5%
Cc1nn(-c2cc(NC3CCC(O)CC3)c3c(=O)[nH]c(CCC(F)(F)F)cc3c2)c2c1C(=O)CC(C)(C)C2 (stereo unspecified),25.9%,40.7%,52.1%,85.3%,66.8%,36.3%,55.2%,70%,34.4%,72%,62.9%,43.8%,19.3%,24.1%,26.5%,38%,10.9%,23.4%
CCCCNc1nnc2n(Cc3ccccc3)c(=O)c3c4c(sc3n12)CCCC4,9.01% (active),34.4%,46.2%,106%,71.7%,62.5%,46.7%,49.2%,71.5%,55.7%,43.2%,56.3%,51.8%,23.3%,43.4%,27.2%,65%,49.8%
CC1(C)CC[C@]2(CO)CC[C@]3(C)[C@H](CC[C@@H]4[C@@]5(C)CCCNC(C)(C)[C@@H]5CC[C@]43C)[C@H]2[C@H]1O,10.5%,31.4%,95%,92.8%,89.7%,92.5%,82.3%,94.3%,83.5%,93.1%,88.8%,89.3%,82.7%,54.2%,55.2%,50.2%,38.2%,77.9%
O=C1/C(=C/c2ccccc2F)CN(C(=O)C(Cl)Cl)C/C1=C\c1ccccc1F,-11.4% (active),-27.7% (active),2.66% (active),-41.6% (active),14.9%,32.4%,-36.9% (active),-94% (active),4.55% (active),5.18% (active),-7.38% (active),-46.5% (active),-56.8% (active),-76.9% (active),-49% (active),-90.3% (active),-76.9% (active),-51.7% (active)
FC(F)(F)Oc1cccc(-c2cnc3ccc(-c4ccncc4)nn23)c1,4.36% (active),15.9%,14.3%,16.5%,47%,-19.3% (active),12.1%,8.85% (active),23.4%,11.6%,-0.156% (active),25.2%,12.3%,23.2%,10.7%,10.8%,32.5%,8.63% (active)
CC[C@]12C=CCN3CC[C@@]4(c5ccc(OC)cc5N(C)[C@H]4[C@@](O)(C(=O)OC)[C@@H]1OC(=O)CCC[P+](c1ccccc1)(c1ccccc1)c1ccccc1)[C@@H]32,9.57% (active),-12.6% (active),3.13% (active),21.4%,-3.58% (active),-21% (active),-0.0574% (active),-2.49% (active),25.5%,100%,1.08% (active),11%,-21.6% (active),17.4%,-3.34% (active),8.72% (active),-22.5% (active),-27.2% (active)
C[C@H](CCCC(=O)NCC#CCN1CCN(C)CC1)[C@H]1CC[C@H]2[C@@H]3CC[C@@H]4CC(=O)CC[C@]4(C)[C@H]3CC[C@]12C,48.3%,86.7%,94.6%,93.3%,98.4%,81.6%,92.2%,91.5%,81.8%,93.5%,101%,76.8%,95.5%,98.7%,79.7%,68.2%,104%,99.8%
Cc1[nH]c(C2CC(c3ccc(C(F)(F)F)c(F)c3)=NN2c2ccccc2)c(C)c1C(=O)NCC(F)(F)F (stereo unspecified),81.6%,70.7%,87.8%,94.8%,92.5%,85.6%,67.3%,98.2%,87%,89.7%,65.9%,103%,98.1%,99.1%,56.5%,82.4%,96.5%,87.5%
O=S(=O)(NCCNc1nccc(-c2c(-c3ccc(F)c(O)c3)nc3sccn23)n1)c1ccc(F)cc1,1.25% (active),11.5%,29%,67.9%,31.5%,36.1%,12.2%,39.4%,26.9%,92.6%,35.9%,49.5%,4.98% (active),29.5%,17.1%,6.5% (active),41.8%,25.7%
Cc1ccc(CNc2c3ccccc3nc3ccccc23)cc1,-0.81% (active),-11% (active),21.8%,38.1%,24.5%,46.9%,19.4%,34.1%,38.5%,26.1%,25.1%,71.3%,31.2%,20.2%,9.04% (active),12%,-2.62% (active),23.4%
N#Cc1cncc(-c2ccc3ncnc(Nc4cccc(Cl)c4)c3c2)c1,74.3%,80.3%,49.1%,85%,41.5%,53.4%,45.1%,58%,61.2%,72.8%,56.4%,69.7%,93.4%,97.6%,75.9%,36.6%,88.4%,90.2%
COc1ccc(/C=C2\COc3ccc(O)cc3C2=O)cc1,15.8%,-0.495% (active),95.3%,102%,104%,128%,99.6%,114%,104%,98.5%,87.9%,87.8%,78.7%,84.6%,15.4%,77.7%,103%,58%

# Source: PubChem BioAssay (NCI)
